# Shown are actives, neighbours in structure and some others; about 1.8% of the full set was active somewhere.
# KCNH2 3.1 inh: blocks the human KCNH2 3.1 channel isoform; 0.95% of 340,000 active; U2OS KCNH2 3.1, thallium flux FluxOr; stronger effect = lower value; activity change, % (tested at about 1.8 µM);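 active = maximum activity change below -70%; inconclusive = maximum activity change from -70% to -50%; inactive = maximum activity change above -50%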;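 note: thallium influx rate constant from kinetic fluorescence after stimulation buffer; % is set by controls: 0 for no effect and ±100 for the full control effect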
#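 Thallium flux read-out: FluxOr dye with Red40 quencher in HBSS/HEPES, 45 min at RT. Rate constants from kinetic reads were normalized to positive and negative DMSO controls. Cells: U2OS virally expressing the 3.1 isoform.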
# AT treatment: potential ataxia-telangiectasia treatment | F2112 A-T fibroblasts, KAP-1 phosphorylation AlphaLISA; neocarzinostatin DNA damage 30 min before lysis | Potency, µM (titrated, usually from 57.5 µM), inactives show at the highest dose activation, hits mostly activators | 0.19% of 320,000 active | AID 485349; note: potency is the fitted concentration of half-maximal effect; % of control where 0% means no effect; nearly all actives have a fitted effect of over 45% in size
#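 ATM-like activity read as KAP-1 phosphorylation via AlphaLISA donor/acceptor antibody pairs after lysis and 6 hr at 25C. Cells were ATM-null patient fibroblasts (F2112, hTERT), dosed 60 min, then exposed to the DSB inducer NCS for 30 min.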
# ALOX12 inh: inhibitors of human 12S-lipoxygenase ALOX12 | P18054 | purified 12hLO, xylenol orange hydroperoxide absorbance | Potency, µM (series often up to 108 µM), for inactives: at the top dose activity change, negative = inhibition, usual class: inhibitors | 1.1% of 580,000 active; note: potency is the fitted concentration of half-maximal effect; % is set by controls: 0 for no effect and ±100 for the full control effect
# Target sequence (P18054 whole entry, looked up): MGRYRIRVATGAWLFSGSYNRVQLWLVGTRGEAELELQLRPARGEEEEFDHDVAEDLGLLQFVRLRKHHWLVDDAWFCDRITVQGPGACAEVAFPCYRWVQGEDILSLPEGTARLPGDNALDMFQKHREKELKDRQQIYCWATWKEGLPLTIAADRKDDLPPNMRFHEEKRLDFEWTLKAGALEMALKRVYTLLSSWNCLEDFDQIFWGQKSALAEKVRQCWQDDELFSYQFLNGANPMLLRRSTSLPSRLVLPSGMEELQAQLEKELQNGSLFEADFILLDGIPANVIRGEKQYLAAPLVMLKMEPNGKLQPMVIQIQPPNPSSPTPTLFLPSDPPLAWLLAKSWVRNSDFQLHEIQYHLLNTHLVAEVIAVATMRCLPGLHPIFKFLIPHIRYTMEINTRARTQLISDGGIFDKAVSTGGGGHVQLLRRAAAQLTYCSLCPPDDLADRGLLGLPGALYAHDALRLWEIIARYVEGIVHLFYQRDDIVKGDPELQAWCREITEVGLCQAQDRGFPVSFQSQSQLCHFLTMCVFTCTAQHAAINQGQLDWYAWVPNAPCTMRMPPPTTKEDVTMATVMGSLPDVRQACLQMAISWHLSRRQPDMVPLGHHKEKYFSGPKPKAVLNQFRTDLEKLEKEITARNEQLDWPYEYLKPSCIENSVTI
#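 Purified human 12hLO (150 nM final) in 25 mM Hepes, 0.01% Triton X-100, pH 7.0 was preincubated 15 min at room temperature with compound. Then 40 uM arachidonic acid was added, 30 min. Hydroperoxide was read by Fe-XO absorbance ratio 573/405 nm.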
# KCNH2 WT inh: KCNH2 (human, wildtype) channel inhibition | Q12809 | U2OS, BacMam KCNH2, thallium flux FluxOr; stronger effect = lower value | activity change, % at 1.84 µM | 0.37% of 340,000 active | AID 720551;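 active = maximum activity change below -70%; inconclusive = maximum activity change between -70% and -50%; inactive = maximum activity change above -50%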; note: % is set by controls: 0 for no effect and ±100 for the full control effect
#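 U2OS cells transduced with wild-type KCNH2 virus are loaded with FluxOr dye for 45 min, and thallium flux is measured in kinetic reads before and after stimulation buffer. Rate constants are normalized to DMSO controls.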
# * hit, by the source's call; i = inactive; ? = inconclusive; nt = no result shown; ! = a repeat was not active; [ ] = dose if it differs, or a comment. Unless noted, calls come from the whole dose curve; as a rule, active = well fitted curve in the direction sought with a large enough effect; inconclusive = small, poorly fitted or top-dose-only effect, or another doubt; inactive = no such curve, though single readings can be large; an effect the other way counts as inactive or inconclusive.
SMILES,KCNH2 3.1 inh,AT treatment,ALOX12 inh,KCNH2 WT inh
COCCN1C(=O)CO[C@H]2CN(CCCc3ccccc3)C[C@H]21,nt,nt,4%[176 µM],nt
COc1ccc(CCN(C)Cc2ccc(OCc3ccccc3)c(OC)c2)cc1OC,-79*,4%,?,14
O=C(NCc1ccccc1)c1onc(CSc2ccc(F)cc2)c1C(=O)NCc1ccccc1,9,nt,11%,1
O=C(Nc1c(-c2ccccc2)[nH][nH]c1=O)c1ccc2c(c1)OCO2,nt,nt,-2%,nt
CC(C)CCC(=O)N1CCC(OC2CCN(Cc3ccccc3)CC2)CC1,nt,nt,35%,nt
COc1ccccc1CNC(=O)c1ccccc1C(F)(F)F,nt,nt,2%,nt
Cc1ccn2c(NCc3ccccc3)c(-c3cccc(SC4CCCCC4)c3)nc2c1,-17,?,?,7
COc1cccc(/C=N/NC(=O)c2nc(-c3ccccc3)cc(-c3ccccc3)n2)c1,-78*,8%,0%,-11
O=c1c(N2CCc3ccccc3C2)csc2ccc(Cl)cc12,nt,nt,8%,nt
Oc1cccc(/C=N/N(Cc2ccccc2)c2ccccc2)c1,-9,-14%,50µM*,-3
CCOC(=O)c1cc2c(ccn2C)n1Cc1ccccc1Cl,-89*,5%,12%,nt
Cc1nc2c(cnn2C(C)C)cc1C(=O)Nc1nc(-c2ccc3c(c2)OCO3)cs1,nt,nt,7%,nt
CCN(CC(=O)NCCc1ccc(S(N)(=O)=O)cc1)Cc1ccccc1,-74*,2%,-12%,8
COc1ccc(C2NC(=S)NC3=C2CCc2cc(OC)ccc23)cc1 (centres undefined),9,1%,28µM*,-2
CC(C)(CNC(=O)c1ccco1)CNC(=O)c1ccco1,nt,nt,4%,nt
Cc1ccc(NC(=O)CSC2=C(C#N)C(c3ccco3)CC(=O)N2)cc1 (centres undefined),5,nt,?,-5
O=C(Cc1ccccc1)N/N=C/c1cc(Br)cc(Br)c1O,-12,17%,-20%,4
COC(=O)Cc1ccc(NC(=S)Nc2ccccn2)cc1,19,-5%,40µM*,11
CSc1ccccc1NC(=O)CSc1nnnn1-c1ccccc1SC,-8,5%,-1%,-3
S=c1[nH]c(-c2ccccc2)cn1/N=C/c1cccnc1,3,-4%,?,-3
CN(C[C@H](Cc1ccccc1)N(CCN(CCc1ccccc1)N=O)N=O)N=O,-200*,-28%,-20%,19
COc1cccc(CN(C)C(=O)c2ccccc2Sc2ccccc2C#N)c1,-93*,0%,3%,-7
COc1ccc(CCN(C)c2ncnc3sccc23)cc1OC,4,-5%,-10%,-84*
C[C@H](CO)N1C[C@H](C)[C@@H](CN(C)C(=O)Nc2ccc3c(c2)OCO3)Oc2c(NC(=O)C3CCCCC3)cccc2C1=O,-16,8%,-2%,3
CCCN1CCC(NC(=O)C23CC4CC(CC(C4)C2)C3)CC1,nt,nt,-19%,nt
SMILES,KCNH2 3.1 inh,AT treatment,ALOX12 inh,KCNH2 WT inh
CCn1c(N2CCN(C(=O)Nc3ccc(F)cc3)CC2)nc2ccccc21,-4,3%,231%,41
c1ccc(CN2CCC(Nc3nc(-c4cccs4)nc4ccccc34)CC2)cc1,-73*,-5%,?,nt
CCc1cc(-c2n[nH]c(=S)n2-c2cccc(C)c2)cs1,-6,1%,32µM*,-17
COC(=O)c1c(C)c[nH]c1C,-2,-16%,0%,2
CCCCNc1c(-c2ccc(OC)c(SC3CCCCC3)c2)nc2ccc(C)cn12,-41,5%,?,4
S=C1NCCc2ccccc2C1c1ccccc1 (centres undefined),6,-1%,35µM*,-2
CC(C)C(C(=O)N1CCC2(CC1)CN(C)CCN2C)c1ccc(Cl)cc1 (centres undefined),nt,nt,59%,nt
COc1ccc(/C=N/NC(=O)c2nc(-c3ccccc3)cc(-c3ccccc3)n2)cc1OC,-72*,-2%,i,-4
Cc1ccc(/C=C(\NC(=O)c2ccc(C)cc2)C(=O)NCCCn2ccnc2)cc1,-95*,8%,4%,-94*
COc1ccc(C2/C(=C(\O)c3ccc(C)cc3)C(=O)C(=O)N2CCCO)cc1 (centres undefined),nt,nt,0.56µM*,nt
COc1ccc(C(=O)OCCN(C)C(C)(C)C)cc1OC,nt,nt,-32%,nt
Nc1nc(CN2CCN(Cc3ccccc3)CC2)nc(Nc2ccc3c(c2)OCCO3)n1,?,1%,45%,24
COc1ccccc1NCC(=O)c1ccc(C)c(C)c1,4,0%,16µM*,-3
CCC(C)NC(=O)Nc1cc(C(=O)NC)ccc1C (centres undefined),nt,nt,-33%,nt
C/C(=N/NC(N)=S)c1ccc(Br)s1,5,2%,25µM*,-2
C(=N\N(Cc1ccccc1)c1ccccc1)/c1cccnc1,-3,5%,?,-1
CN1CCc2cccc3c2[C@H]1Cc1ccc(O)c(O)c1-3,nt,-8%,1.4µM*!,nt
CC(C)CN1CCOC(CNC(=O)C2CCN(c3nc4ccccc4o3)CC2)C1 (centres undefined),nt,nt,-23%,nt
COc1cccc(CN2CCC3(CC2)Cc2ccccc2NC3=O)c1,nt,nt,68%,nt
COC(=O)c1ccccc1NC(=O)CSc1nnc(-c2ccc(Cl)cc2)n1Cc1ccco1,nt,nt,1%,nt
O=C(CCC(=O)N1CCN(c2ccc(F)cc2)CC1)N1CCN(c2ccc(F)cc2)CC1,0,2%,1.8µM*,-5
COc1cccc(-c2nc(-c3nc4ccccc4s3)cs2)c1OC,nt,nt,5µM*,nt
COc1ccc(Nc2nc(N)nc(CN3CCOCC3)n2)cc1,-14,-6%,12%,7
C/C(=N/Nc1ccc(S(N)(=O)=O)cc1[N+](=O)[O-])c1ccccc1Br,nt,nt,35µM*,nt
CCOC(=O)c1c(C)c[nH]c1C,-85*,0%,-6%,2
SMILES,KCNH2 3.1 inh,AT treatment,ALOX12 inh,KCNH2 WT inh
COc1cc(NC(=S)Nc2ccccn2)cc(OC)c1,2,4%,32µM*,-9
Oc1ccc(-c2nccs2)cc1,-120*,nt,-1%,16
Cc1ccc2c(c1)c1c3n2CCN(C(=O)CCl)C3CCC1 (centres undefined),5,6%,11µM*,7
Cc1ccc(S(=O)(=O)N2CCN(C(C)c3nc4ccccc4c(=O)[nH]3)CC2)cc1 (centres undefined),nt,nt,-6%,nt
Cc1cc(Br)ccc1OCCNCc1ccccc1,?,1%,6.3µM*,-4
CCCCCC(=O)N1C[C@@H](O)[C@H](n2cc(COC(=O)c3ccccc3)nn2)C[C@@H]1c1ccc(C)cc1,-8,nt,?,-4
Nc1cccc(CO)c1,nt,nt,11%,nt
Cc1ccc(OC2(C(=O)N[C@H]3CCc4ccccc43)CCNCC2)cc1,nt,nt,-6%,nt
Cc1c(C=O)c(C=O)c(C)n1-c1ccc(F)cc1,nt,nt,-8%,nt
O=C(N/N=C/c1ccncc1)c1cc([N+](=O)[O-])cc([N+](=O)[O-])c1O,-1,-10%,50µM*,-2
COc1cc(N2C(=O)C=CC2=O)c(OC)cc1Cl,1,-6%,16µM*,2
CCNC(=S)NNC(=O)c1cc(-c2cccc(OC)c2)nc2ccccc12,-10,-1%,-24%,1
CCOC(=O)c1c(C)nc2ncccn12,14,nt,5%,-7
NCc1c(O)ccc2ccccc12,nt,-1%,?,nt
CCCCn1c(=O)[nH]c(=O)c2c1nc(-c1csnn1)n2CC(C)C,nt,nt,0%,nt

# From PubChem BioAssay
